Assay results from the supplement of paper PMC11219838.

What was measured:
Details in all cases: 60 µM; 5 days; temperature: 20 °C
Meloidogyne hapla J2 = assay: proportion of mobile M. hapla J2 relative to DMSO control (fraction of DMSO control); higher = more viable, less nematicidal, active = 0.7 or less
Outline: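 Compound was pinned to 60 µM final (0.6% v/v DMSO) into 96-well wells, each holding about 25 M. hapla J2 in distilled water. Plates were sealed and shaken for 5 days at 20 °C and 200 rpm, then given 2 µL 1 M NaOH per well. Microscopic mobility scores were normalised to the mean of the plate's own DMSO wells, eight per plate, with two biological replicates averaged.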

[1] = system: Caenorhabditis elegans dauer (daf-2(e1370)); assay: proportion of mobile C. elegans dauer larvae relative to DMSO control (fraction of DMSO control); higher = more viable, less nematicidal, active = 0.63 or less; extreme values may be limits of the assay
Outline: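 The proportion of mobile worms, relative to DMSO wells, was scored by dissection microscope and averaged over two biological replicates. Worms were C. elegans dauers, about 20 per well in liquid NGM in 96-well plates, generated from synchronized larvae on MYOB plates with E. coli OP50 at 25 °C for 48 h. They were treated with compound pinned to 60 µM final (0.6% v/v DMSO) and kept in sealed plates shaken at 200 rpm for 5 days at 20 °C.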

Ditylenchus dipsaci = assay: proportion of mobile D. dipsaci (mixed stage) relative to DMSO control (fraction of DMSO control); higher = more viable, less nematicidal, active = 0.86 or less; extreme values may be limits of the assay
Outline: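 Mobility values are relative to DMSO controls and are averages of two biological replicates. For each well of a 96-well plate, about 20 D. dipsaci worms, grown on pea plants in Gamborg B-5 agar and funnel-extracted into water, were dispensed in distilled water. Plates received pinned compound at 60 µM final with 0.6% v/v DMSO and were sealed and shaken at 200 rpm for 5 days at 20 °C before 2 µL 1 M NaOH was added and mobile worms were scored by microscope.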

Cc1ccc(-c2nc(-c3ccccc3Br)no2)cc1
inactive: proportion of mobile M. hapla J2 (Meloidogyne hapla J2) 0.962 | proportion of mobile C. elegans dauer larvae [1] 1 | proportion of mobile D. dipsaci (Ditylenchus dipsaci) 1

CCOc1ccccc1-c1nc(-c2ccc(Cl)cc2)no1
inactive: proportion of mobile M. hapla J2 (Meloidogyne hapla J2) 0.856 | proportion of mobile C. elegans dauer larvae [1] 1 | proportion of mobile D. dipsaci (Ditylenchus dipsaci) 1

COc1ccc(-c2noc(COc3ccc(C)cc3C)n2)cc1
inactive: proportion of mobile M. hapla J2 (Meloidogyne hapla J2) 0.93 | proportion of mobile C. elegans dauer larvae [1] 1 | proportion of mobile D. dipsaci (Ditylenchus dipsaci) 1

Clc1ccc(-c2nnc(SCc3ccccc3)o2)c(Cl)c1
inactive: proportion of mobile M. hapla J2 (Meloidogyne hapla J2) 0.957 | proportion of mobile C. elegans dauer larvae [1] 1 | proportion of mobile D. dipsaci (Ditylenchus dipsaci) 1

COc1ccc(-c2noc(-c3ccc(C)c(Cl)c3)n2)cc1
inactive: proportion of mobile M. hapla J2 (Meloidogyne hapla J2) 0.986 | proportion of mobile C. elegans dauer larvae [1] 1 | proportion of mobile D. dipsaci (Ditylenchus dipsaci) 1

COc1ccc(CSc2nnc(-c3ccc(Cl)cc3Cl)o2)cc1
inactive: proportion of mobile M. hapla J2 (Meloidogyne hapla J2) 1.01 | proportion of mobile C. elegans dauer larvae [1] 1 | proportion of mobile D. dipsaci (Ditylenchus dipsaci) 1

CCOc1nc(-c2ccccc2)ccc1-c1noc(CC)n1
inactive: proportion of mobile M. hapla J2 (Meloidogyne hapla J2) 0.998 | proportion of mobile C. elegans dauer larvae [1] 1 | proportion of mobile D. dipsaci (Ditylenchus dipsaci) 1

Cn1cc(C(=O)CSc2nnc(-c3ccccc3)o2)c2ccccc21
inactive: proportion of mobile M. hapla J2 (Meloidogyne hapla J2) 1.01 | proportion of mobile C. elegans dauer larvae [1] 1 | proportion of mobile D. dipsaci (Ditylenchus dipsaci) 1

Cc1cc(Cl)ccc1OCc1nc(-c2ccccc2)no1
inactive: proportion of mobile M. hapla J2 (Meloidogyne hapla J2) 1.02 | proportion of mobile C. elegans dauer larvae [1] 1 | proportion of mobile D. dipsaci (Ditylenchus dipsaci) 1

Clc1ccccc1OCc1nc(-c2cccs2)no1
inactive: proportion of mobile M. hapla J2 (Meloidogyne hapla J2) 1.06 | proportion of mobile C. elegans dauer larvae [1] 1 | proportion of mobile D. dipsaci (Ditylenchus dipsaci) 1

CCOC(=O)c1sc(NC(=O)CSc2nnc(-c3ccc(Cl)cc3)o2)c(C(=O)OCC)c1C
inactive: proportion of mobile M. hapla J2 (Meloidogyne hapla J2) 0.906 | proportion of mobile C. elegans dauer larvae [1] 1 | proportion of mobile D. dipsaci (Ditylenchus dipsaci) 1

O=C(CSc1nnc(-c2ccco2)o1)Nc1cccc(C(F)(F)F)c1
inactive: proportion of mobile M. hapla J2 (Meloidogyne hapla J2) 0.879 | proportion of mobile C. elegans dauer larvae [1] 1 | proportion of mobile D. dipsaci (Ditylenchus dipsaci) 1
